Experimental data published in PubChem BioAssay (Tox21).
Records with an inconclusive call do not appear. The source made the active and inactive calls. Unless noted, calls come from the whole dose curve; as a rule, active = well fitted curve in the direction sought with a large enough effect in the repeat runs; inconclusive = weak or mixed curves; inactive = no such curve, though single readings can be large; an effect the other way counts as inactive or inconclusive.

Key:
[1] = A CellTox Green Cytotoxicity Assay to monitor cytotoxicity in HepG2 cells - 8 hour (AID 1224890); note: nearly all actives have a fitted effect of over 45% in size
Procedure, shortened: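 HepG2 cells were seeded together with the CellTox Green dye at 600 cells/well, left 5 h at 37 C/5% CO2, then given compounds in DMSO. Fluorescence from dye bound to dead-cell DNA was read repeatedly over 40 h of treatment at 37 C.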

[2] = qHTS assay to identify small molecule antagonists of the estrogen receptor alpha (ER-alpha) signaling pathway using the BG1 cell line in the presence of 0.1 nM 17-beta-estradiol - cell viability counter screen (AID 1259241); note: nearly all actives have a fitted effect of over 40% in size
Procedure, shortened: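 Cells were plated and left 24 hr, compounds in DMSO were pinned in, 17beta-estradiol was added to 0.1 nM final, and after 22 hr CellTiter-Fluor reagent was added for 30 min before fluorescence was read.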

[3] = qHTS assay to identify small molecule antagonists of the androgen receptor (AR) signaling pathway using the MDA cell line in the presence of 0.5 nM R1881 - cell viability counter screen (AID 1259242); note: nearly all actives have a fitted effect of over 45% in size
Procedure, shortened: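 MDA-kb2 cells (human breast carcinoma, stably carrying MMTV-luciferase reporter) were exposed to compounds with 0.5 nM R1881 (final) for 16 hr at 37C, 0% CO2; viability then read as live-cell protease fluorescence (CellTiter-Fluor, 30 min) in the same wells.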

[4] = qHTS assay to identify small molecule HDAC inhibitors (AID 1259364); note: nearly all actives have a fitted effect of over 45% in size; note: potency is the fitted concentration of half-maximal effect; for activity change, negative = inhibition: top concentration of the series differs between compounds
Procedure, shortened: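 Wild-type HCT-116 cells were plated overnight, exposed to compounds for 2 h at 37 °C, then given HDAC-Glo class I/II luminogenic reagent for 30 min at room temperature before luminescence was read.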

[5] = qHTS assay to identify small molecule HDAC inhibitors - cell viability counter screen (AID 1259365); note: series mostly up to about 92 µM; nearly all actives have a fitted effect of over 50% in size
Procedure, shortened: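 Counter screen in wild-type HCT-116 cells: compounds dissolved in DMSO are pin-transferred onto overnight-plated cells and left 2hr at 37C. ATP-based CellTiter-Glo luminescence then measures viable cells.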

[6] = qHTS assay to identify small molecule agonists of the sonic hedgehog signaling (Shh) pathway - cell viability counter screen (AID 1259366); note: nearly all actives have a fitted effect of over 50% in size
Procedure, shortened: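 Cells are plated at 2,000 per well and left 4hr at 37C, 5% CO2 before compound addition. After 23hr of treatment, CellTiter-Fluor reagent is added for 1hr at 37C and fluorescence is measured.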

[7] = qHTS assay to identify small molecule antagonists of the sonic hedgehog signaling (Shh) pathway - cell viability counter screen (AID 1259367); note: nearly all actives have a fitted effect of over 55% in size; note: potency is the fitted concentration of half-maximal effect
Procedure, shortened: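 Using CellTiter-Fluor, viability of Gli1-Luc reporter 3T3 cells is read by fluorescence in the wells used for the Shh luciferase assay. Treatment lasts 23 hr with conditioned medium, then reagent 1 hr at 37C.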

[8] = qHTS assay to identify small molecule phospholipidosis (PLD) inducers (AID 1259344; active = well fitted curve in the direction sought with a large enough effect; an effect the other way counts as inactive or inconclusive)
Procedure, shortened: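 Fluorescent phospholipid staining (LipidTOX Red) measured by automated microscopy in fixed HepG2 cells after 24 h treatment; nuclei counterstained with Hoechst 33342; amiodarone as reference inducer.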

[9] = target: Estrogen receptor (Homo sapiens) (UniProt P03372); experiment: qHTS assay to identify small molecule antagonists of the estrogen receptor alpha (ER-alpha) signaling pathway using the BG1 cell line in the presence of 0.1 nM 17-beta-estradiol (AID 1259244); note: nearly all actives have a fitted effect of over 50% in size
Sequence of Estrogen receptor (Homo sapiens) (P03372 whole entry, looked up): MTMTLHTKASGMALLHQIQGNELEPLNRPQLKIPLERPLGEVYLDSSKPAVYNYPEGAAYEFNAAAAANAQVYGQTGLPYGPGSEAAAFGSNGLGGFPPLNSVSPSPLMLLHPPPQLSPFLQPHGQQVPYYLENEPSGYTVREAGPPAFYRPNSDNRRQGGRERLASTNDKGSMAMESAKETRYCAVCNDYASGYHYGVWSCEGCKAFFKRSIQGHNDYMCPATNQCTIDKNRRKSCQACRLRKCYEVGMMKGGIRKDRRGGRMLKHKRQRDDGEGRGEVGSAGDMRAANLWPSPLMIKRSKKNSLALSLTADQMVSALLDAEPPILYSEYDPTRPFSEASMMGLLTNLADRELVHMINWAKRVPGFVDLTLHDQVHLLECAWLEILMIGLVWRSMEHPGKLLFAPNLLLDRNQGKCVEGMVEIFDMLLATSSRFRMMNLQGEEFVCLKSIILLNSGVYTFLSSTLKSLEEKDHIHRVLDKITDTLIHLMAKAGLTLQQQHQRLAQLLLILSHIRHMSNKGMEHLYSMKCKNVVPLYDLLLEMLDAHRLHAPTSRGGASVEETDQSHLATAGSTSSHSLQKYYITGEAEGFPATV
Procedure, shortened: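 VM7Luc4E2 cells (endogenous full-length ER-alpha, stable 4xERE-luciferase) were grown 5 days in phenol red-free medium with charcoal-stripped FBS, then exposed 22 h at 37C to compounds plus 0.1 nM (final) 17beta-estradiol; ONE-Glo luminescence read-out.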
% is set by controls: 0 for no effect and ±100 for the full control effect.

Cc1c(Cl)cccc1[N+](=O)[O-]
inactive: Potency [1] | Potency [2] | Potency [3] | Potency [4] | outcome [5] | Potency [6] | Potency [7]

CC(=O)OCC(=O)[C@@]1(O)CC[C@H]2[C@@H]3CCC4=CC(=O)C=C[C@]4(C)[C@@]3(F)[C@@H](O)C[C@@]21C
inactive: Potency [1] | Potency [2] | Potency [3] | Potency [4] | outcome [5] | Potency [6] | Potency [7]

C[C@]12CCC(=O)C=C1[C@@H]1C[C@@H]1[C@H]1[C@@H]3[C@@H]4C[C@@H]4[C@@]4(CCC(=O)O4)[C@@]3(C)CC[C@@H]12
inactive: Potency [1] | Potency [2] | Potency [3] | Potency [4] | outcome [5] | Potency [6] | Potency [7]

Cc1cccc(C)c1NC(=O)CN1CCCC1
inactive: Potency [1] | Potency [2] | Potency [3] | Potency [4] | outcome [5] | Potency [6] | Potency [7]

Cc1nc2sccn2c(=O)c1CCN1CCC(=C(c2ccc(F)cc2)c2ccc(F)cc2)CC1
inactive: Potency [1] | Potency [2] | Potency [3] | Potency [4] | outcome [5] | Potency [6] | Potency [7]

FC1(F)C(F)(F)C(F)(F)C2(F)C(F)(C1(F)F)C(F)(F)C(F)(F)C1(F)C(F)(F)C(F)(F)C(F)(F)C(F)(F)C12F (centres undefined)
inactive: Potency [1] | Potency [2] | Potency [3] | Potency [4] | outcome [5] | Potency [6] | Potency [7]

CC1=CC(=C(c2ccc(N)cc2)c2ccc(N)cc2)C=CC1=N
inactive: cytotoxicity increase [1] 1.46% [at 6.97 µM] | activity change, negative = cytotoxicity [2] -17.9% [at 8.39 µM] | viability change, negative = cytotoxic [3] -23% [at 8.39 µM] | Potency [8] | activity change, negative = inhibition [4] -3.34% [at 8.39 µM] | activity change, negative = cytotoxicity [5] -17.7% [at 8.39 µM] | viability change, negative = cytotoxic [7] -16.1% [at 8.39 µM]

CC(C)CCCCCCCOC(=O)c1ccc(C(=O)OCCCCCCCC(C)C)c(C(=O)OCCCCCCCC(C)C)c1
inactive: Potency [1] | Potency [2] | Potency [3] | Potency [4] | outcome [5] | Potency [6]
active: Potency [7] 42.6 µM

CCC(=O)O[C@]1(C(=O)COC)[C@@H](C)C[C@H]2[C@@H]3CCC4=CC(=O)C=C[C@]4(C)C3(F)[C@@H](O)C[C@@]21C (some centres undefined)
inactive: Potency [1] | Potency [2] | Potency [3] | Potency [4] | outcome [5] | Potency [6] | Potency [7]

OCCOc1cccc(OCCO)c1
inactive: Potency [1] | Potency [2] | Potency [3] | outcome [5] | Potency [6] | Potency [7]
active: Potency [4] 24.3 µM

C/C=C1\[C@H]2C=C(C)C[C@]1(N)c1ccc(=O)[nH]c1C2
inactive: Potency [1] | Potency [2] | Potency [3] | Potency [4] | outcome [5] | Potency [6] | Potency [7]

O=C1c2ccccc2C(=O)C1c1ccc2ccccc2n1
active: Potency [4] 1.91 µM
inactive: Potency [1] | Potency [2] | Potency [3] | outcome [5] | Potency [6] | Potency [7]

C=CC(C)(O)CC/C=C(/C)CCC=C(C)C (centres undefined)
inactive: Potency [1] | Potency [2] | Potency [3] | Potency [4] | outcome [5] | Potency [6] | Potency [7]

C=CC(O)CCCCC (centres undefined)
inactive: Potency [1] | Potency [2] | Potency [3] | Potency [4] | outcome [5] | Potency [6] | Potency [7]

C=CC(C)CCC=C(C)C (centres undefined)
inactive: Potency [1] | Potency [2] | Potency [3] | Potency [4] | outcome [5] | Potency [6] | Potency [7]

CCCCCC1CCC(=O)O1 (centres undefined)
inactive: Potency [1] | Potency [2] | Potency [3] | Potency [9] | outcome [5] | Potency [6] | Potency [7]

C=C(C)C(=O)OCCCCCCCCCCOC(=O)C(=C)C
inactive: Potency [1] | Potency [2] | Potency [3] | Potency [4] | outcome [5] | Potency [6] | Potency [7]

CC(O)CN (centres undefined)
inactive: Potency [1] | Potency [2] | Potency [3] | Potency [9] | outcome [5] | Potency [6] | Potency [7]

CCCCCCOC(=O)c1ccccc1
inactive: Potency [1] | Potency [2] | Potency [3] | Potency [9] | outcome [5] | Potency [6] | Potency [7]

CCOc1ccccc1O
inactive: Potency [1] | Potency [2] | Potency [3] | Potency [4] | outcome [5] | Potency [6] | Potency [7]

Nc1ccc(C(=O)Oc2ccccc2)c(O)c1
inactive: Potency [1] | Potency [2] | Potency [3] | Potency [9] | outcome [5] | Potency [6] | Potency [7]

CCCCCCCCNC
inactive: Potency [1] | Potency [2] | Potency [3] | Potency [4] | outcome [5] | Potency [6] | Potency [7]

Nc1ccc(-c2ccc(F)cc2)cc1
inactive: Potency [1] | Potency [2] | Potency [3] | Potency [9] | outcome [5] | Potency [7]

CCC(C)C1N=C(C)C(C)S1 (centres undefined)
inactive: Potency [1] | Potency [2] | Potency [3] | Potency [4] | outcome [5] | Potency [6] | Potency [7]

COc1ccc(CN(CCN(C)C)c2ncccn2)cc1
inactive: Potency [1] | Potency [2] | Potency [3] | Potency [8] | Potency [4] | outcome [5] | Potency [6] | Potency [7]

O=C(O)CNc1ccccc1
inactive: Potency [1] | Potency [2] | Potency [3] | Potency [4] | outcome [5] | Potency [6] | Potency [7]

C=C[Si](OCC)(OCC)OCC
inactive: Potency [1] | Potency [2] | Potency [3] | Potency [4] | outcome [5] | Potency [6] | Potency [7]
